Measurements reported in the supplement of paper PMC12024529.

test system: HEK293 WT BDD-FVIII-Gluc; assay: secreted FVIII-Gluc luciferase Z-score vs DMSO control; higher = more FVIII-Gluc secretion; conditions: 5 µM
Experimental: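 Natural plant-compound library (480 compounds, ST catalogue IDs) screened on HEK293 cells stably expressing WT BDD-FVIII-Gaussia luciferase fusion at 5 µM. Secreted Gluc activity in the medium is given as a Z-score relative to DMSO controls.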

SMILES | secreted FVIII-Gluc luciferase Z-score
O=c1cc(-c2ccccc2)oc2cc(O)c(O)c(O)c12 | -0.284
CO[C@@H]1[C@@H](O[C@@H]2O[C@H](C)[C@@H](O[C@H]3C[C@@](C)(O)[C@@H](OC(=O)CC(C)C)[C@H](C)O3)[C@H](N(C)C)[C@H]2O)[C@@H](CC=O)C[C@@H](C)[C@@H](O)/C=C/C=C/C[C@@H](C)OC(=O)C[C@H]1OC(C)=O | 0.0728
O=c1c(O)c(-c2ccc(O)c(O)c2)oc2c(O[C@@H]3O[C@H](CO)[C@@H](O)[C@H](O)[C@H]3O)c(O)cc(O)c12 | 1.19
COc1ccc2c3c1O[C@H]1C[C@@H](O)C=C[C@@]31CCN(C)C2 | 0.615
CCc1cn(C2CC(O)C(CO)O2)c(=O)[nH]c1=O (stereo not drawn) | -0.382
CCCCCCCCCCCC1=C(O)C(=O)C=C(O)C1=O | 0.529
COc1ccc(OC)c(C2Nc3ccccc3NC3=C2C(=O)CC(C)(C)C3)c1Br (stereo not drawn) | 0.0362
COc1cc2c(cc1OC)C(Cc1ccc(OC)c(OC)c1Oc1cc3c(cc1OC)-c1c(OC)c(OC)cc4c1C(C3)N(C)CC4)N(C)CC2 (stereo not drawn) | 0.304
OCC1(O)OC[C@H](O)[C@@H](O)[C@@H]1O (stereo partly drawn) | 0.437
O=C1C[C@@H]2[C@@H](CO)[C@H](O)C[C@@H]2O1 | 0.258
C=CC(C)(O)CCCC(C)CCCC(C)CCCC(C)C (stereo not drawn) | 0.179
C[C@H](CCC(=O)O)[C@H]1CC[C@H]2[C@@H]3CC[C@@H]4C[C@H](O)CC[C@]4(C)[C@H]3CC[C@]12C | 1.27
C[C@H](O)[C@H](O)[C@@H](O)c1cnc2nc(N)[nH]c(=O)c2n1 | 0.588
COc1cccc2oc(-c3ccc(O)cc3)cc(=O)c12 | 1.3
NC(Cn1ccc(=O)c(O)c1)C(=O)O (stereo not drawn) | 0.208
CC(=O)OC1CCC2(C)C3CCC4(C)C(CC5CCCCC54C(C)=O)C3CC(=O)C2(O)C1 (stereo not drawn) | 0.153
CC1=CC(=O)C2CC1C2(C)C (stereo not drawn) | 0.115
COc1cc2cc3c4c(cc(OC)c(OC)c4c2cc1OC)CCN3C | 0.0768
Cc1cc(=O)cc2oc3cc(N)c(-c4c(C)cc(O)cc4O)c(C)c3nc1-2 | -0.31

SMILES | secreted FVIII-Gluc luciferase Z-score
COc1ccc(-c2coc3cc(O)cc(O)c3c2=O)cc1 | 0.185
O=C(O)CCCC[C@@H]1SC[C@@H]2NC(=O)N[C@@H]21 | 0.929
CC(Cc1ccc(O)c(O)c1)C(C)Cc1ccc(O)c(O)c1 (stereo not drawn) | 0.14
O=C(/C=C/c1ccc(O)c(O)c1)OC(Cc1ccc(O)c(O)c1)C(=O)O (stereo not drawn) | 0.861
COC(=O)CC[C@@H](C)[C@H]1CC[C@H]2[C@@H]3CC[C@@H]4C[C@H](O)CC[C@]4(C)[C@H]3C[C@H](O)[C@]12C | 0.392
Nc1nc2ncc(CNc3ccc(C(=O)NC(CCC(=O)O)C(=O)O)cc3)nc2c(=O)[nH]1 (stereo not drawn) | -0.865
NC(=O)NCCC[C@H](N)C(=O)O | -0.102
COc1cccc(-c2cc(=O)c3cc(O)ccc3o2)c1 | 0.695
CC[C@@H]1OC(=O)[C@@H](C)[C@H](O[C@H]2C[C@@](C)(OC)[C@@H](O)[C@H](C)O2)C(C)[C@H](O[C@H]2O[C@@H](C)C[C@@H](N(C)C)[C@@H]2O)[C@@](C)(O)C[C@H](C)C(=O)[C@@H](C)[C@H](O)[C@@]1(C)O (stereo partly drawn) | -1.17
COC1C(O)C(O)C(O)C(O)C1O (stereo not drawn) | 0.358
OC[C@H]1O[C@@H](OC[C@H]2O[C@@H](O)[C@H](O)[C@@H](O)[C@@H]2O)[C@H](O)[C@@H](O)[C@@H]1O | 0.42
Cc1ccc2oc(-c3ccccc3)c(O)c(=O)c2c1 | 1.13
COc1ccc(-c2cc(=O)c3ccc(O)cc3o2)cc1 | 1.22
C[C@H]1[C@H]2CC[C@H]3[C@@H]4CC=C5C[C@@H](N(C)C)CC[C@]5(C)[C@H]4CC[C@]23CN1C | 0.23
N[C@H](CCC(=O)O)C(=O)O | -0.453
CC(C)CC(N)C(=O)O (stereo not drawn) | 0.117
Cc1c(-c2c(C)c(=O)c3c(C(C)C)c(=O)c(=O)c(C=O)c-3c2=O)c(O)c2c(C=O)c(O)c(O)c(C(C)C)c2c1O | -0.893
CC1=C(C2=C(C)C(C(C)C)C3=C(C(=O)C(O)C3O)C2O)C(O)C2=C(C(O)C(O)C2=O)C1C(C)C (stereo not drawn) | -0.542
Cc1ccc2oc(-c3ccccc3)cc(=O)c2c1 | 0.845
